A selection: hits, their analogues and other compounds. The true share with any hit is near 8%.
MCF10A rereplic: A quantitative high throughput screen for small molecules that induce DNA re-replication in MCF 10a normal breast cells | MCF 10A DNA re-replication, Hoechst nuclear intensity, 48 h | Potency, µM (series often up to 46.1 µM), inactives show top-dose activity, positive = re-replication, usual class: activators | 350,000 compounds, 2.9% hits | AID 624296, 2012; note: % of control where 0% means no effect; nearly all actives have a fitted effect of over 50% in size
KB-3-1 tox: qHTS assay for MDR1-selective chemotherapeutics: Primary screen using the parental adenocarcinoma cell KB-3-1; KB-3-1 viability, CellTiter-Glo ATP luminescence, 72 h; Potency, µM (series often up to 46.1 µM), most hits filed as cytotoxic; 400,000 compounds, 1.4% hits; AID 1347075, 2019; note: % is set by controls: 0 for no effect and ±100 for the full control effect; nearly all actives have a fitted effect of over 60% in size
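Viability of parental KB-3-1 cells, measured by CellTiter-Glo luminescence, followed a 72 h incubation at 37 °C with pinned compounds in phenol-red-free DMEM containing 10% FBS.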
KB-V1 MDR tox: qHTS assay for MDR1-selective chemotherapeutics: Primary screen using the drug-selected MDR subline cells KB-V1; KB-V1 MDR cells viability, CellTiter-Glo, 72 h; Potency, µM (doses to about 46.1 µM), actives largely listed as cytotoxic; 400,000 compounds, 3.4% hits; AID 1347076, 2019; note: % is set by controls: 0 for no effect and ±100 for the full control effect; nearly all actives have a fitted effect of over 60% in size
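KB-V1, DMEM (no phenol red) + 10% FBS; cpd pin-transferred, titration series; 72 h, 37 degrees C; CellTiter-Glo, luminescence. Data normalized, curve-fit.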
HT1080 IDH1KD tx: qHTS for induction of synthetic lethality in tumor cells producing 2HG: qHTS for the HT-1080-IDH1KD cell line; HT-1080 IDH1 knockdown viability, ATP luminescence, 48 h; Potency, µM (titrated, usually from 46.1 µM), for inactives: at the highest dose activity, negative = toxicity, most hits filed as cytotoxic; 360,000 compounds, 2% hits; AID 686971, 2013;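 note: 0% = DMSO wells and -100% = cell-free medium wells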
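Luminescent ATP read-out (CellTiter-Glo, 10 min at room temperature) after 48 h compound exposure at 37 °C gave viability of IDH1-knockdown HT-1080 cells. Activity was normalised to DMSO and cell-free wells, then fitted as concentration-response curves.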
HT1080-NT tox: qHTS for induction of synthetic lethality in tumor cells producing 2HG: qHTS for the HT-1080-NT fibrosarcoma cell line; HT-1080-NT fibrosarcoma viability, CellTiter-Glo ATP luminescence, 48 h; Potency, µM (highest dose often 46.1 µM), inactives show at the highest dose activity, negative = less viability, actives largely listed as cytotoxic; 360,000 compounds, 1.6% hits;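 note: NT is the 2HG producing partner of a matched IDH1 knockdown line; 0% = DMSO-treated cells and -100% = media-only wells without cells; nearly all actives have a fitted effect of over 55% in size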
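750 cells/well, RPMI + 5% FBS; 2 h settle, compound pin-transfer, 48 h at 37 degrees C. CellTiter-Glo 10 min RT, luminescence. Normalized to DMSO and media-only wells.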
SW480 rereplic: A quantitative high throughput screen for small molecules that induce DNA re-replication in SW480 colon adenocarcinoma cells. SW480 DNA re-replication, Hoechst DNA content imaging, 48 h. Potency, µM (highest dose often 46.1 µM), for the others: at the highest dose re-replication activation, usual class: activators. 340,000 compounds, 1.8% hits; note: % of control where 0% means no effect; nearly all actives have a fitted effect of over 55% in size
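Image-based DNA-content assay: after two days of treatment, nuclei were labelled with the DNA dye Hoechst and imaged, and hits were compounds raising the count of nuclei showing high fluorescence intensity.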
* marks the source's active call; other numbers are inactive results; i = inactive; ? = inconclusive; . = no result given; [ ] = remark or other dose. Calls come from the whole dose curve; as a rule, active = well fitted curve in the direction sought with a large enough effect; inconclusive = small, poorly fitted or top-dose-only effect, or another doubt; inactive = no such curve, though single readings can be large; an effect the other way counts as inactive or inconclusive. Potency is the fitted concentration of half-maximal effect.

SMILES | MCF10A rereplic | KB-3-1 tox | KB-V1 MDR tox | HT1080 IDH1KD tx | HT1080-NT tox | SW480 rereplic
CCOC(=O)/C(=N\Nc1ncnc2ccccc12)c1ccc(OC)cc1 | -21.2% | i | i | -0.2% | -23.6% | 11.8%
COc1cc2c(cc1OC)C(C)N(C(=O)c1sccc1C)CC2 (stereo not given) | 1.1% | i | i | -11.7% | 1.6% | -1.5%
COc1ccc(-n2c(-c3ccc(Br)cc3)c[n+]3c2CCc2ccccc2-3)cc1 | 18.4µM* | 2.59µM* | i | 16.4µM* | ? | 6.3%
O=C(/C=C/c1ccc2c(c1)OCO2)NCCSCc1ccc(Cl)cc1 | ? | 18.4µM* | i | -18.3% | -12.9% | -4.0%
C[C@H](CN1c2ccccc2Sc2cccnc21)N(C)C | 7.6% | . | . | . | . | -3.7%
COc1ccc(OC)c(N(CC(=O)NCCSc2ccccc2)S(C)(=O)=O)c1 | 0.1% | i | 23.1µM* | -2.3% | 1.4% | -0.9%
O=C(c1ccc2ccccc2c1)N1CCN(c2ccc(O)cc2)CC1 | ? | i | 23.1µM* | -10.9% | -8.4% | 6.0%
Cc1ccc(CCNC(=O)CCCn2nc(C)c3c(C)n(-c4ccccc4)nc3c2=O)cc1 | . | i | i | . | . | .
O=C(c1noc2c1CCc1ccccc1-2)N1CCOCC1 | -8.9% | i | 16.4µM* | -19.6% | 2.3% | -10.4%
COc1ccc(Cn2nnnc2C(C(C)C)N2CCN(c3ccccc3OC)CC2)cc1 (stereo not given) | 8.1% | 18.4µM* | ? | -0.9%[9.24 µM] | -17.8% | 0.8%
COc1ccc(CNCCC(c2ccccc2)c2ccc(OC(C)C)cc2)cc1OC (stereo not given) | ? | ? | ? | 18.4µM* | 20.6µM* | ?
N#CCSc1nc2ccccc2c(=O)n1C1CCCCC1 | -1.1% | i | ? | 6.7% | -7.7% | -0.2%
COc1ccc2cc(-c3nc4ccc(C(=O)O)cc4[nH]3)c(=O)oc2c1 | . | i | i | . | . | .
Cc1ccccc1-c1nc(CS(=O)(=O)CC(=O)NCc2cccc(Cl)c2)c(C)o1 | . | i | i | . | . | .
c1cc2[nH]snc2c2nc(C3CC3)nc12 | 20.6µM* | ? | ? | ? | -26.8% | 19.7%
COc1cc2nc(NCCc3ccc(Cl)cc3)n3nc(-c4ccccc4)nc3c2cc1OC | . | i | i | . | . | .
O=C(NC1CCCCC1)N1CCC(c2nc(-c3ccc(S(=O)(=O)N4CCCC4)cc3)no2)CC1 | ? | 8.2µM* | 2.59µM* | -0.7% | -0.8% | ?
CC1=C(C(=O)OC2CCCCCC2)C(c2cccc(Cl)c2)CC(=O)N1 (stereo not given) | . | ? | i | . | . | .
CCC1C/C(=C\c2cc(OC)c(OC)cc2OC)C(=O)/C(=C/c2cc(OC)c(OC)cc2OC)C1 (stereo not given) | 4.61µM* | ? | i | 20.6µM* | 13µM* | 18.4µM*
Nc1ccc(-c2cc3ccccc3[nH]2)cc1 | . | ? | i | . | . | .
O=C(Nc1cn(-c2ccccc2)nc1-c1ccc(F)cc1)c1ccccc1 | -7.9% | i | 16.4µM* | 0.7% | 0.2% | -8.6%

Assay outcomes: PubChem BioAssay, National Center for Advancing Translational Sciences (NCATS)
